Assay outcomes: PubChem BioAssay, National Center for Advancing Translational Sciences (NCATS)
An excerpt weighted towards active compounds, which were near 6.9% of everything screened.
Vif-APOBEC3G blk: Vif-A3G binding inhibition | Q9HC16 | HeLa A3G-eYFP + Vif (tagged APOBEC3G with the HIV-1 protein that degrades it), YFP fluorescence, overnight | Potency, µM (top dose mostly 46.1 µM), most hits filed as inhibitors | 410,000 tested, 0.076% active | AID 602310; note: nearly all actives have a fitted effect of over 60% in size
Target sequence (Q9HC16 whole entry, looked up): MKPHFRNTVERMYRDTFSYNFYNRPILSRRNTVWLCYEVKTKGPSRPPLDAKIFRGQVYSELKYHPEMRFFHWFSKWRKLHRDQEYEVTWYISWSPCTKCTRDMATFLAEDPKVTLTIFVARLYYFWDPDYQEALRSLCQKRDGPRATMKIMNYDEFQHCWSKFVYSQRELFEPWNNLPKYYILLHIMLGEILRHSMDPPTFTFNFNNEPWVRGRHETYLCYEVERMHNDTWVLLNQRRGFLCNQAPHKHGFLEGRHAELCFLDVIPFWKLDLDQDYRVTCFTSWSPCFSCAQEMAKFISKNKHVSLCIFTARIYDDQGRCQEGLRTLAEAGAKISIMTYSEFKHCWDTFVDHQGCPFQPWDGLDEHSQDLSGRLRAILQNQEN
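HeLa cells stably expressing Vif and C-terminally eYFP-tagged A3G, seeded overnight at 37 deg C, then exposed to compound by pintool overnight at 37 deg C. Rise in yellow fluorescence (Ex 488/Em 500-530, Acumen) marks blocked Vif-driven A3G degradation.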
IL1B secr inh: inflammasome signaling inhibition, IL-1 beta readout; 360,000 tested, 4.7% active; THP-1 LPS/ATP IL-1B secretion, AlphaLISA, 16 h; stronger effect = lower value; activity change, % at 57.5 µM; in the data active = activity change below about -50%; inconclusive = mostly about -30% to -49%
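Secreted IL-1B measured by AlphaLISA bead assay after 16 h compound exposure of THP-1 cells; compounds (final up to 57.5 uM) added 1 h before LPS (250 ng/mL) and ATP (1.25 mM) stimulation; lower signal means less secretion.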
SW480 rerep: inducers of DNA re-replication in SW480 colon cancer cells. Potency, µM (doses to about 46.1 µM), most hits filed as activators. 340,000 tested, 1.8% active. SW480 DNA re-replication, Hoechst DNA content imaging, 48 h; note: nearly all actives have a fitted effect of over 55% in size
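Readout is total intensity of Hoechst-stained nuclei, excited at 405 nm and collected at 500-530 nm. Compound treatment lasted 48 hr at 37 C in 5% CO2 before staining.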
MCF10A rereplic: inducers of DNA re-replication in MCF 10A breast cells. Potency, µM (highest dose often 46.1 µM), actives largely listed as activators. 350,000 tested, 2.9% active. AID 624296. MCF 10A DNA re-replication, Hoechst nuclear intensity, 48 h; note: nearly all actives have a fitted effect of over 50% in size
Vif-A3F inh: Vif-A3F binding inhibition | HeLa A3F-eYFP + Vif (tagged APOBEC3F with the HIV-1 protein that degrades it), YFP fluorescence increase | 390,000 tested, 0.2% active | Potency, µM (titrated, usually from 46.1 µM); note: nearly all actives have a fitted effect of over 65% in size
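Fluorescence increase (Ex 488/Em 500-530) after overnight compound treatment at 37 deg C flags inhibition of Vif-driven A3F-eYFP loss in stable HeLa A3F-eYFP/Vif cells seeded overnight beforehand.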
Giardia killer: Giardia lamblia killing; AID 540267; 340,000 tested, 0.15% active; activity change, % at 7.66 µM, hits read low; Giardia lamblia trophozoite viability; in the data active = activity change below about -80%; inconclusive = between about -30% and that limit;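 note: parasites exposed to compound for two days anaerobically before the ATP read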
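Giardia trophozoites, 100 cells per well, were exposed to compounds for 48 hrs at 37 deg C under anaerobic conditions; viability was then read as ATP content by bioluminescence after 15-30 min at room temperature.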
Numbers stand for hits; i = inactive; ? = inconclusive; nt = no result shown. Unless noted, calls come from the whole dose curve; as a rule, active = well fitted curve in the direction sought with a large enough effect; inconclusive = small, poorly fitted or top-dose-only effect, or another doubt; inactive = no such curve, though single readings can be large; an effect the other way counts as inactive or inconclusive.

SMILES	Vif-APOBEC3G blk	IL1B secr inh	SW480 rerep	MCF10A rereplic	Vif-A3F inh	Giardia killer
O=C(NCc1ccccc1)[C@]1(C(F)(F)F)C[C@H](CCc2ccccc2)CCCO1	i	i	i	1.8µM	i	?
COc1ccc(CCNC(=O)CCCn2c(=O)c3cccn3c3ccc(F)cc32)cc1OC	i	nt	nt	nt	i	nt
CSc1ccc(S(=O)(=O)NCC(=O)OCC(=O)N2CC(C)CC(C)C2)cc1[N+](=O)[O-] (stereo not given)	i	i	i	i	i	i
Cc1ccc(C2C3=C(CC(C)(C)CC3=O)N=C3c4ccccc4C(=O)C32)cc1 (stereo not given)	i	-53.0	?	i	i	i
NS(=O)(=O)c1ccc(N2N=C(c3ccccc3)CC2c2cccc(Cl)c2)cc1 (stereo not given)	i	-70.2	3.66µM	?	i	i
CSc1nc2cc(Oc3cccc(Cl)c3Cl)c(Cl)cc2[nH]1	i	i	i	9.2µM	i	i
Cc1cccc(C(=O)Nc2ccc(NC(=O)c3ccccc3)cc2)c1	i	-58	i	i	i	i
O=C(NC12CC3CC(CC(C3)C1)C2)c1ccc([N+](=O)[O-])o1	?	-63	?	8.2µM	i	-93
CCc1ccc(OCC(=O)Nc2cc(-c3nc4cc(C)ccc4o3)ccc2C)cc1	i	nt	nt	nt	i	nt
COc1ccc(Nc2nc(-c3cccs3)nc3ccccc23)cc1	i	i	i	16µM	i	i
CCOC(=O)C1=C(C)N=C2SCCC(=O)N2[C@@H]1c1cccs1	i	i	i	i	i	i
COc1cccc(C(c2c(C)[nH]n(-c3ccccc3)c2=O)c2c(C)[nH]n(-c3ccccc3)c2=O)c1OC	i	i	i	6.51µM	i	i
Cc1ccc(NC(=O)c2cc(C)n(-c3cccc(C)c3)c2C)cc1	i	-66	?	?	i	i
O=C(CCNS(=O)(=O)c1ccc2c(c1)CCCC(=O)N2)NCc1ccc(Cl)cc1	i	nt	nt	nt	i	nt
CN(C(=O)CSc1ncnc2ccccc12)C1CCCCC1	i	-88.7	i	i	i	i
CCO[C@@H]1OC(C(=O)NCc2ccccc2)=C[C@H](c2cn(C(C)=O)c3ccccc23)[C@H]1CCCO	i	-54	i	i	i	i
CS(=O)(=O)c1ccc(NC(=O)CN2C(=O)C3CCCCC3C2=O)cc1 (stereo not given)	i	i	i	i	i	i
CC(=O)Nc1ccc(CN(C)c2c(C)nc3ccc(C(=O)Nc4ccc(Cl)c(Cl)c4)cn23)cc1	i	-53	nt	nt	nt	nt
O=[N+]([O-])/C(Cl)=C(/NCCO)C(Cl)=C(Cl)Cl	i	i	i	i	i	-100.1
O=C(CCS(=O)(=O)c1cccs1)Nc1ccc(C(=O)Nc2ccccc2F)cc1	i	nt	nt	nt	i	nt
CC(=O)N/N=C/c1c(C)[nH]n(-c2ccccc2)c1=O	i	i	i	i	i	i
CCc1cccc(NC(=O)c2cnc(SC)nc2-c2ccccc2)c1	i	nt	nt	nt	i	nt
Cc1cccc(C)c1OCc1cc(C(=O)N2CCN(c3ccccn3)CC2)no1	i	i	i	i	i	i
COCCNC(=O)/C(C#N)=C/c1ccc(O)c([N+](=O)[O-])c1	i	i	i	i	i	?
COc1ccc(C(=O)Nc2ccccc2-c2nc3ccccc3s2)c(OC)c1	i	nt	nt	nt	i	nt
Cc1ccc(C(=O)N2CCOCC2)cc1[N+](=O)[O-]	i	i	i	i	i	i
C/C(CC(=O)Nc1ccc(OCc2ccccc2)cc1)=N\NC(=O)C(=O)Nc1ccc(C)c(Cl)c1	?	i	i	10µM	i	i
Cn1c(=O)nc2n(-c3ccc(Cl)c(Cl)c3)c3cc(Cl)ccc3cc-2c1=O	i	nt	nt	nt	i	nt
Cc1ccc(C(O)(C(=O)NNS(=O)(=O)c2ccc(C)cc2)c2ccc(C)cc2)cc1	i	-52.6	i	i	i	i
